According to PubChem BioAssay:
Active and inactive are the calls of the source. Unless noted, the rule behind the calls is not given here.

Tests used:
[1] = test system: Wnt5a (protein binding on small-molecule microarray); assay: small molecules binding Wnt5a protein – biophysical, small-molecule microarray, 635/667 nm fluorescence, primary screen (AID 1142); conditions: 635 nm fluorescence, higher = more signal;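 note: fluorescence read at 667 nm with signal to noise per printed feature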
[2] = ATP-based viability of Huh7 replicon cells – cell-based, CellTiter-Glo luminescence, basal, 48 h, cytotoxicity control for HCV replication inhibitor project, primary screen (AID 1143); conditions: higher = more signal, called active from +8 up or from −8 down;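 note: Huh7 hepatoma cells carrying a hepatitis C replication reporter with no stimulus; test concentration not given here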
[3] = Pseudomonas biofilm growth suppression – PAO1 strain, BacTiter-Glo luminescence, LB-PBS, primary screen (AID 1144); conditions: P. aeruginosa PAO1 biofilm, 12 h, higher = more signal
[4] = basal CRE-LacZ reporter activity in PC12 – cell-based, unstimulated, primary screen (AID 1145); conditions: no forskolin, luminescence, 4.5 h, higher = more signal, called active from +8 up or from −8 down
[5] = forskolin-driven CRE-LacZ activity in PC12 – cell-based, CRE-LacZ reporter, forskolin-stimulated, primary screen (AID 1146); conditions: luminescence, 4.5 h, higher = more signal, called active from +8 up or from −8 down;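 note: PC12 cells with 6xCRE LacZ reporter stimulated by forskolin 10 µM; beta-galactosidase reporter signal reflecting CREB driven transcription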
[6] = target: Streptavidin (Streptomyces avidinii) (UniProt P22629); assay: compounds binding control protein streptavidin – biophysical, small-molecule microarray, 635/667 nm fluorescence, artefact control for SMM compound annotation, primary screen (AID 1147); conditions: higher = more signal;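 note: signal reflects streptavidin binding to arrayed compounds as a control protein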
Chain of Streptavidin (Streptomyces avidinii) (P22629 whole entry, looked up): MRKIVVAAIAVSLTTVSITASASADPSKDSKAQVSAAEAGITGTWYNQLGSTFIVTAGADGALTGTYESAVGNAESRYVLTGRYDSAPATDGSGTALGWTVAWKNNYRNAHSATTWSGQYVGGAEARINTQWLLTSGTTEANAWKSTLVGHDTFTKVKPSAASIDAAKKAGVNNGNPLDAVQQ

[7] = probe aInhba binding on compound microarray – biochemical, small-molecule microarray, 635/667 nm fluorescence, primary screen (AID 1148); conditions: higher = more signal;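 note: score merges 667nm spot fluorescence with signal-to-noise for antibody binding to printed compounds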
[8] = target: Torsin-1A (Homo sapiens) (UniProt O14656); assay: TOR1A wild-type binding on microarray – cell lysate, small-molecule microarray, lysate, 635/667 nm, primary screen (AID 1149); conditions: COS7 hTOR1A-WT lysate, 635 nm fluorescence, higher = more signal
Chain of Torsin-1A (Homo sapiens) (O14656 whole entry, looked up): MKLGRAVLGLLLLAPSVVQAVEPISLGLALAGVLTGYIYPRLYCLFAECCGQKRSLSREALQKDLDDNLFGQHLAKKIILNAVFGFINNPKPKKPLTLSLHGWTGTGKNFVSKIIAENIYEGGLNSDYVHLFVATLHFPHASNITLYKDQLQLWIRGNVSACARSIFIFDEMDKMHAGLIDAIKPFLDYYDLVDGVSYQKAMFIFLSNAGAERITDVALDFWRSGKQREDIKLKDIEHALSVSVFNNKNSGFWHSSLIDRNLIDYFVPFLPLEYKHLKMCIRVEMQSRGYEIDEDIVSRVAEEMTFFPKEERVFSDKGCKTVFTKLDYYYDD

[9] = target: Torsin-1A (Homo sapiens) (UniProt O14656); assay: torsin A mutant lysate binding on microarrays – cell lysate, small-molecule microarray, COS7 lysate, 635/667 nm fluorescence, primary screen (AID 1150); conditions: COS7 hTOR1A mutant lysate, 635 nm fluorescence, higher = more signal;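 note: score pools 667 nm emission and signal to noise measuring lysate protein binding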
[10] = test system: Sonic hedgehog protein (Shh); assay: Sonic hedgehog microarray binding compounds – biochemical, small-molecule microarray, 635/667 nm fluorescence, primary screen (AID 1151); conditions: 635 nm fluorescence, higher = more signal;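 note: Shh protein binding to compounds spotted on small-molecule microarray slides; score combines spot fluorescence intensity with signal-to-noise across triplicate slides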
[11] = optical density shifts of acrAB sulA E. coli – strain DRC41, OD650, 48 h, E. coli filamentation inducer project, primary screen (AID 1152); conditions: higher = more signal, called active from +8 up or from −8 down;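 note: E. coli MC1000 strain DRC41 lacking acrAB efflux pump and sulA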
[12] = probe aLefty1 binding on compound microarray – biochemical, small-molecule microarray, 635/667 nm fluorescence, primary screen (AID 1153); conditions: higher = more signal;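 note: score merges spot fluorescence with signal-to-noise ratio from the scanned slide images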
[13] = plasmodial surface anion channel blockers, osmotic lysis – cell-based, P. falciparum Indochina, OD700, 1 h, primary screen (AID 1154); conditions: P. falciparum Indochina infected RBC osmotic lysis, higher = more signal, called active from +8 up or from −8 down
[14] = plasmodial surface anion channel blockers, osmotic lysis – cell-based, P. falciparum Indochina, OD700, 2 h, primary screen (AID 1155);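 note: lysis reports solute entry through the parasite surface anion channel PSAC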; conditions: P. falciparum Indochina infected erythrocytes, higher = more signal, called active from +8 up or from −8 down
[15] = changes in parasitized red cell lysis, either direction – P. falciparum Indochina, OD700, 3 h, PSAC antagonist project, primary screen (AID 1156); conditions: P. falciparum-infected erythrocytes, osmotic lysis, higher = more signal, called active from +8 up or from −8 down
[16] = plasmodial surface anion channel blockers, osmotic lysis – cell-based, P. falciparum Indochina, OD700, 18 h, primary screen (AID 1157); conditions: P. falciparum Indochina infected erythrocytes, osmotic lysis OD700, 18 h; higher = more signal, called active from +8 up or from −8 down
[17] = S6 kinase pathway phospho-S6 level changes – cell-based, A549, cytoblot, luminescence, serum-stimulated, primary screen (AID 1158); conditions: 5 h, higher = more signal;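 note: serum-stimulated A549 lung adenocarcinoma cells; signal is phosphorylated S6 detected by cytoblot immunostaining with HRP secondary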
[18] = target: NADPH oxidase 2 (Homo sapiens) (UniProt P04839); assay: compounds shifting NOX2 Amplex Red fluorescence – cell-based, HEK293-NOX2, PMA-stimulated, NOX inhibitor project, primary screen (AID 1159); conditions: 45 min, higher = more signal, called active from +8 up or from −8 down; note: test concentration not given here
Chain of NADPH oxidase 2 (Homo sapiens) (P04839 whole entry, looked up): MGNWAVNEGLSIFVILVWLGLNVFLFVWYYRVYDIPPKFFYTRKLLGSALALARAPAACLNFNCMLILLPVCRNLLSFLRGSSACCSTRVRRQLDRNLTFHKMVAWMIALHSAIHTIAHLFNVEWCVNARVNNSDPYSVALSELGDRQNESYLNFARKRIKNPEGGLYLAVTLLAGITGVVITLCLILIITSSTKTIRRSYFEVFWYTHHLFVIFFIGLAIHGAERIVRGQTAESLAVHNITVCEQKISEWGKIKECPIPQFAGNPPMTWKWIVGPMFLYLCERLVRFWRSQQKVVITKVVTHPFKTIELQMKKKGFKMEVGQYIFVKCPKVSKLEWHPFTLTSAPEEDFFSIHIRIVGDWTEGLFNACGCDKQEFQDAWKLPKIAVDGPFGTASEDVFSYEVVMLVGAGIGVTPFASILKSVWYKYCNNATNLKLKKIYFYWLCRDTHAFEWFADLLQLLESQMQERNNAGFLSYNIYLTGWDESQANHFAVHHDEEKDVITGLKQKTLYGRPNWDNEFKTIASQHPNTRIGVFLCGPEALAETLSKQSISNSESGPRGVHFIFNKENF

[19] = target: NADPH oxidase 4 (Homo sapiens) (UniProt Q9NPH5); assay: compounds shifting NOX4 Amplex Red fluorescence – cell-based, HEK293-NOX4, tetracycline-induced, NOX inhibitor project, primary screen (AID 1160); conditions: HEK293-NOX4, Amplex Red H2O2 fluorescence, 45 min; higher = more signal, called active from +8 up or from −8 down
Chain of NADPH oxidase 4 (Homo sapiens) (Q9NPH5 whole entry, looked up): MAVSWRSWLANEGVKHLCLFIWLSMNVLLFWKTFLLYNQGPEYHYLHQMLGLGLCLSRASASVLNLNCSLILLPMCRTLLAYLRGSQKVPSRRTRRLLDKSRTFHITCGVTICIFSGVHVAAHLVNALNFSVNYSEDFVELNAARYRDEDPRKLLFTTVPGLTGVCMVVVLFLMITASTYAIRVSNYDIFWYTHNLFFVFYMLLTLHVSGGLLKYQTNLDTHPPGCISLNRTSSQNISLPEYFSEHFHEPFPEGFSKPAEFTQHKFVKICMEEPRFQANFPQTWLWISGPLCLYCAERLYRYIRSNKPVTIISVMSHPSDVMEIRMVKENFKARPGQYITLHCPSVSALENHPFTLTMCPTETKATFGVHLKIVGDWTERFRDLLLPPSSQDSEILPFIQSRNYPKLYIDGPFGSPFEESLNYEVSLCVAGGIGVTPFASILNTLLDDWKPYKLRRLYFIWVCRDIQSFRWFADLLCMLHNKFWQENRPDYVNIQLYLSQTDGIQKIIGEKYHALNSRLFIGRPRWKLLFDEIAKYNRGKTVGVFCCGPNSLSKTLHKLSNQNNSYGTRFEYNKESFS

[20] = target: NADPH oxidase 5 (Homo sapiens) (UniProt Q96PH1); assay: compounds shifting NOX5 Amplex Red fluorescence – cell-based, HEK293-NOX5, NOX inhibitor project, primary screen (AID 1161); conditions: HEK293-NOX5, ionomycin, 45 min, higher = more signal
Chain of NADPH oxidase 5 (Homo sapiens) (Q96PH1 whole entry, looked up): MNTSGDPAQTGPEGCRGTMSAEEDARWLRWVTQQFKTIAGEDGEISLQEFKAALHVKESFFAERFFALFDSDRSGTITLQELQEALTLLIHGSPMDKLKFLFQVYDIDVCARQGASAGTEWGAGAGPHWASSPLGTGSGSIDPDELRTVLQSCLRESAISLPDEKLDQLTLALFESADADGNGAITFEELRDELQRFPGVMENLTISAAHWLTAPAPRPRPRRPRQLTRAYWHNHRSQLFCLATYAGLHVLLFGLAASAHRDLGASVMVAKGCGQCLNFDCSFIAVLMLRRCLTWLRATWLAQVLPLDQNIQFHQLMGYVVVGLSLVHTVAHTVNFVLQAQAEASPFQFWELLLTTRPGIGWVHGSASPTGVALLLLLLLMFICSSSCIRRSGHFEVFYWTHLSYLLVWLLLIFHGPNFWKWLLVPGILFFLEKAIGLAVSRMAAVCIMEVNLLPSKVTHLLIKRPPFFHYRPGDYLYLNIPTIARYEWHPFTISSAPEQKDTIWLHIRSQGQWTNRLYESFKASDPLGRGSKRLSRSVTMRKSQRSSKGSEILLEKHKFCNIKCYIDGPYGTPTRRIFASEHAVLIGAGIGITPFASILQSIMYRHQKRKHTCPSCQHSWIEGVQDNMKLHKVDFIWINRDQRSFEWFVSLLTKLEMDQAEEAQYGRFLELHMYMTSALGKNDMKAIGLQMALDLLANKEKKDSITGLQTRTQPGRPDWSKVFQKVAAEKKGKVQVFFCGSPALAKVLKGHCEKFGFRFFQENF

| SMILES | composite z-score [1] | z-score [2] | z-score [3] | z-score [4] | z-score [5] | composite z-score [6] | composite z-score [7] | composite z-score [8] | composite z-score [9] | composite z-score [10] | z-score [11] | composite z-score [12] | z-score [13] | z-score [14] | z-score [15] | z-score [16] | z-score [17] | z-score [18] | z-score [19] | z-score [20] |
| --- | --- | --- | --- | --- | --- | --- | --- | --- | --- | --- | --- | --- | --- | --- | --- | --- | --- | --- | --- | --- |
| CCOC(=O)C[C@H]1[C@H](OC(=O)c2ccccc2-c2ccccc2)[C@@H](NC(=O)c2ccc(-c3ccccc3)cc2)c2cc(OCCCO)ccc2N1C(=O)Cc1ccc(OC)cc1 | 0.17 | 0.132 (inactive) | 0.846 (inactive) | 2.3 (inactive) | 0.41 (inactive) | 0.0511 | 0.038 | -0.153 | 1.02 | 0.56 | -0.866 (inactive) | -0.147 | 17.3 (active) | 2.83 (inactive) | -0.405 (inactive) | 0.575 (inactive) | 0.111 | 0.155 (inactive) | 1.22 (inactive) | 1.21 |
| O=C1O[C@H](c2ccccc2)[C@H](c2ccccc2)N2[C@H]1[C@@H](C(=O)NC[C@H](O)c1ccccc1)[C@]1(C(=O)Nc3ccc(C#CC4=CCCCC4)cc31)[C@H]2c1ccc(OCCO)cc1 | 0.271 | -4.66 (inactive) | -0.625 (inactive) | 0.0653 (inactive) | -0.337 (inactive) | 0.635 | -0.0695 | 0.257 | 0.705 | 1.11 | -0.266 (inactive) | 0.0248 | 3.76 (inactive) | 2.55 (inactive) | 0.0828 (inactive) | 2.26 (inactive) | -0.099 | 1.13 (inactive) | 0.611 (inactive) | 1.32 |
| C[C@@H]1NC(=O)[C@H](Cc2ccccc2)NC(=O)[C@@]23C(=O)N[C@@H](Cc4ccccc4)C2[C@H](C)[C@@]2(C)O[C@H]2C3/C=C/C/C=C\CNC1=O (stereo not given in full) | -0.401 | 0.0081 (inactive) | 0.683 (inactive) | 0.125 (inactive) | 0.349 (inactive) | -0.528 | -0.128 | -0.0926 | -0.0686 | 0.596 | -1.13 (inactive) | -0.169 | 1.87 (inactive) | 0.316 (inactive) | 0.134 (inactive) | -0.0643 (inactive) | -0.248 | 0.832 (inactive) | -0.951 (inactive) | 0.906 |
| Cc1cc(C)c(C(O)C2C=CC3C(=O)N(C)C(=O)C3N2N2CCCCC2)c(C)c1 (stereo not given) | 0.423 | 1.09 (inactive) | -0.276 (inactive) | -0.14 (inactive) | 0.56 (inactive) | 1.4 | 0.233 | 0.0592 | 0.251 | 0.375 | -1.06 (inactive) | 0.554 | -0.245 (inactive) | 0.827 (inactive) | -0.285 (inactive) | 1.12 (inactive) | -1.01 | -0.669 (inactive) | 0.167 (inactive) | -1.23 |
| CCOC(=O)C[C@H]1[C@H](OC(=O)c2cc3ccccc3oc2=O)[C@@H](NC(=O)C2CCCCC2)c2cc(OCCCO)ccc2N1C(=O)c1ccc2ccccc2n1 | 0.156 | -0.271 (inactive) | -0.686 (inactive) | 6.62 (inactive) | 0.821 (inactive) | 0.449 | -0.0719 | 0.16 | 0.11 | 0.526 | -0.836 (inactive) | -0.0547 | 4.81 (inactive) | 0.491 (inactive) | 0.499 (inactive) | 0.549 (inactive) | -0.725 | 2.44 (inactive) | 1.52 (inactive) | 0.451 |
| O=C1c2ccccc2[C@@]2(Cc3ccccc3N(CC(F)(F)F)C2=O)[C@H](c2ccc(CO)cc2)N1C1CCCCC1 | 0.327 | -0.323 (inactive) | 0.00188 (inactive) | -0.168 (inactive) | -0.838 (inactive) | -0.256 | 0.207 | 0.17 | -0.309 | 0.522 | 0.969 (inactive) | 0.062 | 0.856 (inactive) | 0.81 (inactive) | 0.0811 (inactive) | 0.427 (inactive) | 0.0443 | 0.161 (inactive) | -0.501 (inactive) | 0.239 |
| O=C1NC(=O)C2C1C=CC(C(O)C=Cc1ccc([N+](=O)[O-])cc1)N2Nc1ccccn1 (stereo not given) | 0.421 | 0.931 (inactive) | -1.23 (inactive) | 0.443 (inactive) | -0.28 (inactive) | -0.208 | 0.0694 | 0.151 | 0.13 | 0.809 | -0.297 (inactive) | 0.0457 | 0.273 (inactive) | 1.27 (inactive) | 0.0385 (inactive) | 1 (inactive) | -0.831 | 0.258 (inactive) | -2.01 (inactive) | -1.52 |
| C=CC[C@]1(C(=O)O)N=C(c2ccc(OCCCO)cc2)O[C@H]1c1ccccc1N=[N+]=[N-] | 0.477 | -0.426 (inactive) | 1.09 (inactive) | 0.629 (inactive) | -1.32 (inactive) | 1.27 | -0.026 | 0.0545 | 0.125 | -0.373 | 1.76 (inactive) | 0.0299 | 32.9 (active) | 29.4 (active) | 3.38 (inactive) | 9.45 (active) | 0.883 | -1.53 (inactive) | 0.823 (inactive) | -0.199 |
| CC(C)NC(=O)[C@@]1(Cc2ccccc2I)c2ccccc2C(=O)N(C2CCCCC2)[C@H]1c1ccc(CO)cc1 | 0.345 | -3.83 (inactive) | -1.09 (inactive) | 0.531 (inactive) | 0.24 (inactive) | 0.999 | 0.122 | 0.457 | 0.559 | 0.28 | 0.151 (inactive) | 0.149 | 7.99 (inactive) | 1.13 (inactive) | 3.67 (inactive) | 1.28 (inactive) | 0.274 | 0.988 (inactive) | -1.77 (inactive) | -1.42 |
